Measured values reported in PubChem BioAssay (Tox21).
A number with no mark means an inactive call. Inconclusive results are not listed. Entries that show only a call come without a potency. The source made the active and inactive calls. Unless noted, calls follow the shape of the dose curve; as a rule, active = well fitted curve in the direction sought with a large enough effect in the repeat runs; inconclusive = weak or mixed curves; inactive = no such curve, though single readings can be large; an effect the other way counts as inactive or inconclusive.

Experiments:
[1] = A CellTox Green Cytotoxicity Assay to monitor cytotoxicity in HepG2 cells - 8 hour (AID 1224890); also: nearly all actives have a fitted effect of over 45% in size
How it was run: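 Cytotoxicity was tracked as dead-cell DNA fluorescence in HepG2 cells treated with test compounds at 37 C; each time-point value comes from one kinetic series spanning 0, 8, 16, 24, 32 and 40 h.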

[2] = qHTS assay to identify small molecule antagonists of the estrogen receptor alpha (ER-alpha) signaling pathway using the BG1 cell line in the presence of 0.1 nM 17-beta-estradiol - cell viability counter screen (AID 1259241); also: nearly all actives have a fitted effect of over 40% in size
How it was run: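 The cell line endogenously expresses full-length ER-alpha and carries four EREs driving luciferase. Cells are cultured 5 days hormone-free, treated 22 hr with compounds and 0.1 nM estradiol, then viability is read by fluorescence.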

[3] = qHTS assay to identify small molecule antagonists of the androgen receptor (AR) signaling pathway using the MDA cell line in the presence of 0.5 nM R1881 - cell viability counter screen (AID 1259242); also: nearly all actives have a fitted effect of over 45% in size
How it was run: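 Cells seeded at 3,000/well and allowed 5 hr at 37C, 0% CO2 before compound transfer and R1881 (0.5 nM final) addition; 16 hr later, live-cell protease fluorescence indicated cytotoxicity.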

[4] = molecular target: Estrogen receptor (Homo sapiens) (UniProt P03372); experiment: qHTS assay to identify small molecule antagonists of the estrogen receptor alpha (ER-alpha) signaling pathway using the BG1 cell line in the presence of 0.1 nM 17-beta-estradiol (AID 1259244); also: nearly all actives have a fitted effect of over 50% in size
How it was run: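 Luciferase signal from VM7Luc4E2 ERE-reporter cells, co-dosed with test compound and 0.1 nM final 17beta-estradiol for 22 h, read with ONE-Glo.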

[5] = qHTS assay to identify small molecule HDAC inhibitors (AID 1259364); also: potency is read from the fitted curve at half-maximal effect;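 also: wild-type HCT-116 cells with endogenous class I/II HDAC activity; nearly all actives have a fitted effect of over 45% in size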
How it was run: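 HCT-116 wt cells, 1,500/well, overnight attach. Compounds (DMSO) 2 h, 37 °C. HDAC-Glo I/II, 30 min RT. Luminescence.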

[6] = qHTS assay to identify small molecule agonists of the sonic hedgehog signaling (Shh) pathway - cell viability counter screen (AID 1259366); also: nearly all actives have a fitted effect of over 50% in size
How it was run: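 Viability measured fluorometrically (CellTiter-Fluor, 1hr, 37C) in 3T3 Gli1-Luc reporter cells after 23hr compound exposure within a 24hr incubation at 37C/5% CO2.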

[7] = qHTS assay to identify small molecule antagonists of the sonic hedgehog signaling (Shh) pathway - cell viability counter screen (AID 1259367); also: nearly all actives have a fitted effect of over 55% in size
How it was run: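 Conditioned medium drove Shh signaling in 3T3 Gli1-Luc cells exposed to compounds at 37C and 5% CO2. Viability was determined from CellTiter-Fluor fluorescence, with reagent incubated 1 hr after 23 hr of treatment.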

[8] = qHTS assay to identify small molecule agonists of the sonic hedgehog signaling (Shh) pathway (AID 1259368; calls by dose curve;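 also: NIH/3T3-derived 3T3Gli1-Luc cells carrying a stable Gli1-driven firefly luciferase reporter; series mostly up to about 92 µM; nearly all actives have a fitted effect of over 15% in size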)
How it was run: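 Following a 24 hr incubation with DMSO-dissolved compounds at 37 C, 5% CO2, Gli1-Luc NIH/3T3-derived cells received luciferase reagent for 30 min at room temperature prior to luminescence measurement.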

[9] = qHTS assay to identify small molecule antagonists of the sonic hedgehog signaling (Shh) pathway (AID 1259369; calls by dose curve; also: nearly all actives have a fitted effect of over 45% in size)
How it was run: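 Read-out is luminescence from a firefly luciferase gene controlled by the Gli1 response element, in 3T3Gli1-Luc cells pre-incubated 4hr then exposed to compounds and conditioned medium for 24hr.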

[10] = molecular target: Estrogen receptor beta (Homo sapiens) (UniProt Q92731); experiment: qHTS assay to identify small molecule antagonists of the estrogen receptor beta (ER-beta) signaling pathway (AID 1259378; active = well fitted inhibition curve with a large enough effect in the signal ratio in the repeat runs, not every such curve was filed as active; the % refers to the signal ratio)
How it was run: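 ER-beta-UAS-bla HEK293T (GripTite) cells in 2% charcoal-stripped FBS medium were preincubated 6 hr at 37C, dosed with compound, then stimulated with 1 nM E2 (final) for 16 hr; beta-lactamase reporter read by B/G FRET fluorescence after 2 hr substrate loading.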

[11] = qHTS assay to identify small molecule agonists of the androgen receptor (AR) signaling pathway in the presence of an antagonist - cell viability counter screen (AID 1259379);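 also: MDA-kb2 human breast cancer cells carrying an MMTV luciferase reporter; series mostly up to about 92 µM; nearly all actives have a fitted effect of over 25% in size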
How it was run: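 Each compound was tested at 15 concentrations on MDA-kb2 cells in the presence of 3.0uM nilutamide. Viability was measured by CellTiter-Fluor fluorescence after a 16 hr incubation at 37C in a CO2-free atmosphere.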

[12] = qHTS assay to identify small molecule antagonists of the estrogen receptor beta (ER-beta) signaling pathway - cell viability counter screen (AID 1259382); also: series mostly up to about 92 µM; nearly all actives have a fitted effect of over 55% in size
How it was run: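 CellTiter-Glo ATP luminescence measured after the LiveBLAzer read in the same wells; ER-beta-UAS-bla HEK293T cells, 16 hr compound treatment with 1nM 17-beta-estradiol agonist at 37C, 5% CO2.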

[13] = molecular target: Estrogen receptor (Homo sapiens) (UniProt P03372); experiment: qHTS assay to identify small molecule agonists of the estrogen receptor alpha (ER-alpha) signaling pathway in the presence of an antagonist (AID 1259383; calls by dose curve; also: top concentration of the series differs between compounds; nearly all actives have a fitted effect of over 15% in size)
How it was run: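 Luminescent ERE-luciferase reporter, VM7Luc4E2 cells (endogenous ER-alpha); 10.0nM ICI-182,780 final; 15-point compound titration; 22hr at 37C; ONE-Glo, 30min RT.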

[14] = qHTS assay to identify small molecule agonists or antagonists of the thyroid stimulating hormone receptor (TSHR) signaling pathway - wild type cell line counter screen (AID 1259384; calls by dose curve)
How it was run: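 Wild-type HEK293 cells were plated 18 h at 37 C/5% CO2, pin-dosed with compound plus Ro20-1724 medium, held 30 min at room temperature, then given cAMP-d2 and anti-cAMP-cryptate; fluorescence was read after 1 h. Fifteen concentrations, triplicate.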

[15] = molecular target: Estrogen receptor beta (Homo sapiens) (UniProt Q92731); experiment: qHTS assay to identify small molecule agonists of the estrogen receptor beta (ER-beta) signaling pathway (AID 1259377; active = well fitted activation curve with a large enough effect in the signal ratio in the repeat runs, not every such curve was filed as active; the % refers to the signal ratio)
How it was run: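 A UAS-controlled beta-lactamase reporter in ER-beta-UAS-bla HEK293T cells reports receptor activation. Compounds act for 16 hr at 37C in 2% charcoal-stripped serum, and a FRET substrate is read by fluorescence after 2 hours.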

[16] = qHTS assay to identify small molecule agonists of the estrogen receptor beta (ER-beta) signaling pathway - cell viability counter screen (AID 1259380); also: nearly all actives have a fitted effect of over 30% in size
How it was run: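 Compounds dissolved in DMSO were pin-transferred onto ER-beta-UAS-bla HEK293T cells that had settled 6 hr, and exposure ran 16 hr at 37C. Following the reporter read, CellTiter-Glo luminescence after 30 min at room temperature indicated cytotoxicity.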

[17] = qHTS assay to identify small molecule HDAC inhibitors - cell viability counter screen (AID 1259365); also: series mostly up to about 92 µM; nearly all actives have a fitted effect of over 50% in size
How it was run: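 Viability readout: CellTiter-Glo luminescence. Wild-type HCT-116 cells, 2hr compound treatment following overnight attachment at 37 C.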

[18] = qHTS assay to identify small molecule phospholipidosis (PLD) inducers (AID 1259344; active = well fitted curve in the direction sought with a large enough effect; an effect the other way counts as inactive or inconclusive)
How it was run: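 After 4 h attachment on collagen I, HepG2 cells were dosed with compound alongside LipidTOX Red, kept 24 h at 37 C, fixed, and imaged for lamellar phospholipid pits.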

[19] = molecular target: Androgen receptor (Homo sapiens) (UniProt P10275); experiment: qHTS assay to identify small molecule antagonists of the androgen receptor (AR) signaling pathway using the MDA cell line in the presence of 0.5 nM R1881 (AID 1259243); also: nearly all actives have a fitted effect of over 50% in size
How it was run: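 Luminescence from an AR/GR-responsive MMTV-luciferase construct in MDA-kb2 breast carcinoma cells, read 30 min after ONE-Glo, following 16 hr co-treatment with compounds and 0.5 nM R1881.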

[20] = molecular target: Androgen receptor (Homo sapiens) (UniProt P10275); experiment: qHTS assay to identify small molecule agonists of the androgen receptor (AR) signaling pathway in the presence of an antagonist (AID 1259381; calls by dose curve; also: nearly all actives have a fitted effect of over 15% in size)
How it was run: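 Plated MDA-kb2 cells (3,000/well) were pre-incubated 5hr, given nilutamide (3.0uM final) or buffer, then dosed with compounds in DMSO at 15 concentrations. Luciferase activity was quantified by luminescence after 16hr at 37C.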

Chain of Estrogen receptor beta (Homo sapiens) (Q92731 whole entry, looked up): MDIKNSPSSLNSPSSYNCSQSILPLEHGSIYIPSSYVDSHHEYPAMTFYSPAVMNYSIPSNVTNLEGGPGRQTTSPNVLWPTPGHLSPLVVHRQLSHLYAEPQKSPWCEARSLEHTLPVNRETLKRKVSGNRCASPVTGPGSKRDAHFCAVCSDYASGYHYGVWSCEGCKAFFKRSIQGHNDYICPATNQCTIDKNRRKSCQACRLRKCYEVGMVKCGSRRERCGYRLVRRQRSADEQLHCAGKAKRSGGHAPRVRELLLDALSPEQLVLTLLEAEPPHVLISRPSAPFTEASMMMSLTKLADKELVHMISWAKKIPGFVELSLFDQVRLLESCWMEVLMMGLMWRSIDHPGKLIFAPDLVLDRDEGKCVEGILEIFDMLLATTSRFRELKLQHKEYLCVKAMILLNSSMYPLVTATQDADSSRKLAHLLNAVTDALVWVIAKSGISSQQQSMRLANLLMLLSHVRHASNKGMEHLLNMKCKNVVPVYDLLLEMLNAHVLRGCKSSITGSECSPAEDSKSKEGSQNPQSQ
Chain of Androgen receptor (Homo sapiens) (P10275 whole entry, looked up): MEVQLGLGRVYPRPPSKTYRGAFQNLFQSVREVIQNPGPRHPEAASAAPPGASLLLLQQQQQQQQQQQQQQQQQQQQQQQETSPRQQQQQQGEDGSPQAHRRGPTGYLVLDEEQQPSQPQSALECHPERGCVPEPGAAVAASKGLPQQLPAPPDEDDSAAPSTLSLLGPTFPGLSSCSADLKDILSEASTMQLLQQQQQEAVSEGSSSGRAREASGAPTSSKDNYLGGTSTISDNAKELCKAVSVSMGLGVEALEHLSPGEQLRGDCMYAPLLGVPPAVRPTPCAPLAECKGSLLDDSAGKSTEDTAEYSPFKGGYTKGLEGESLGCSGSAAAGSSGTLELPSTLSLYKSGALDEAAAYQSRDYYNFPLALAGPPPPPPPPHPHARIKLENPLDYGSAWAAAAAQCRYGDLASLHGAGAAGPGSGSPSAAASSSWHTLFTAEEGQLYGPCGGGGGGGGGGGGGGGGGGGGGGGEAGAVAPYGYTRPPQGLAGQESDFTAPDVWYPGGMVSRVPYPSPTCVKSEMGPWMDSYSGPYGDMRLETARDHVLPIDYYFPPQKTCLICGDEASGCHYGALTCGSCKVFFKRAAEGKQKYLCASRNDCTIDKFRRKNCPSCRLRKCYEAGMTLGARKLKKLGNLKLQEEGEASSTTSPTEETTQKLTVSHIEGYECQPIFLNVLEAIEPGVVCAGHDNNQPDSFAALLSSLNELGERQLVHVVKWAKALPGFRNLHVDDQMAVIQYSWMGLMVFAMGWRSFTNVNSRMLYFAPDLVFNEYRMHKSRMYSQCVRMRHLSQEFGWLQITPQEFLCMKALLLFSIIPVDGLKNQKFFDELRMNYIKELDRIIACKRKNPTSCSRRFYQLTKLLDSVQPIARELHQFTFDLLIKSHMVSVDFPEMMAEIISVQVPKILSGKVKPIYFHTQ
Chain of Estrogen receptor (Homo sapiens) (P03372 whole entry, looked up): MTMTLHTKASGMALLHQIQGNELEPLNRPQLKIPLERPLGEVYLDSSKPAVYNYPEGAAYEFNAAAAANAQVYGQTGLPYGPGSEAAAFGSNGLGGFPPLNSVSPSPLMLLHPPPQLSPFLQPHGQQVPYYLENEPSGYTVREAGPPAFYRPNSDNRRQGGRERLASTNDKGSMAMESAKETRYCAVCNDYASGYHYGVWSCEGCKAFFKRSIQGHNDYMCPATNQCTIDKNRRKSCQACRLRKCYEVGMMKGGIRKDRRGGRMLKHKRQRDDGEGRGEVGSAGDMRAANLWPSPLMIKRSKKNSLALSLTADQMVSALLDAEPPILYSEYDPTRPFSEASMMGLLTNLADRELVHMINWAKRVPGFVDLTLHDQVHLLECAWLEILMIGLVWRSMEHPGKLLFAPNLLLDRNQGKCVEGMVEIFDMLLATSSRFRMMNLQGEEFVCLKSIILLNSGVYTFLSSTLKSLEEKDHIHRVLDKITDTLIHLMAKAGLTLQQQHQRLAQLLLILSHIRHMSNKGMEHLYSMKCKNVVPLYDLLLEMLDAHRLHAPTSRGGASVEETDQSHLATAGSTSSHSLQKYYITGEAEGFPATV

| Compound | Potency [1] | outcome [2] | outcome [3] | outcome [4] | Potency [5] | Potency [6] | outcome [7] | Potency [8] | Potency [9] | Potency [10] | Potency [11] | Potency [12] | Potency [13] | outcome [14] | outcome [15] | Potency [16] | outcome [17] | Potency [18] | Potency [19] | Potency [20] |
| --- | --- | --- | --- | --- | --- | --- | --- | --- | --- | --- | --- | --- | --- | --- | --- | --- | --- | --- | --- | --- |
| CCCCCCC(=O)OCC | inactive | inactive | inactive | inactive | inactive | inactive | inactive | inactive | inactive | inactive | inactive | inactive | inactive | inactive | – | – | – | – | – | – |
| O=C1OC(=O)c2cc([N+](=O)[O-])ccc21 | inactive | inactive | inactive | inactive | inactive | inactive | inactive | inactive | – | inactive | inactive | inactive | inactive | inactive | inactive | inactive | – | – | – | – |
| CC(O)CN(CCCN(C)C)CCCN(C)C (stereo unspecified) | inactive | inactive | inactive | – | inactive | inactive | inactive | inactive | inactive | inactive | inactive | inactive | – | – | inactive | inactive | inactive | – | – | – |
| CN(C)N=Nc1ccccc1 | inactive | inactive | inactive | – | inactive | inactive | inactive | inactive | inactive | inactive | inactive | inactive | – | inactive | inactive | inactive | inactive | – | – | – |
| COc1cccc(OC)c1 | inactive | inactive | inactive | – | inactive | inactive | inactive | inactive | inactive | inactive | inactive | inactive | – | inactive | inactive | inactive | inactive | – | – | – |
| NS(=O)(=O)c1cc(C2(O)NC(=O)c3ccccc32)ccc1Cl (stereo unspecified) | inactive | inactive | inactive | – | inactive | inactive | inactive | inactive | inactive | inactive | inactive | inactive | – | inactive | inactive | – | inactive | inactive | – | – |
| CCOC(=O)[C@H](CCc1ccccc1)N[C@@H](C)C(=O)N1CCC[C@H]1C(=O)O | inactive | inactive | inactive | – | inactive | inactive | inactive | inactive | inactive | – | inactive | inactive | – | inactive | – | – | – | inactive | – | – |
| O=Cc1ccccc1[N+](=O)[O-] | inactive | inactive | inactive | inactive | inactive | inactive | inactive | inactive | – | – | inactive | inactive | inactive | inactive | inactive | inactive | – | – | – | – |
| O=C(O)/C=C/c1ccc(Cn2ccnc2)cc1 | inactive | inactive | inactive | – | inactive | inactive | inactive | inactive | inactive | inactive | inactive | inactive | – | – | inactive | inactive | inactive | inactive | – | – |
| c1ccc(CCCc2ccccn2)cc1 | inactive | inactive | inactive | inactive | 4.33 µM (active) | inactive | inactive | inactive | inactive | inactive | inactive | inactive | – | inactive | inactive | inactive | – | – | – | – |
| O=C(O)C(O)[C@H](O)[C@@H](O)[C@H](O)[C@H](O)CO (stereo partly specified) | inactive | inactive | inactive | inactive | inactive | inactive | inactive | inactive | inactive | inactive | inactive | – | inactive | inactive | inactive | – | – | – | – | – |
| CCCCCCCCCCC1CO1 (stereo unspecified) | inactive | inactive | inactive | – | inactive | inactive | inactive | inactive | inactive | – | inactive | inactive | – | inactive | – | inactive | inactive | – | – | – |
| COc1cccc(Br)c1 | – | inactive | inactive | inactive | inactive | inactive | inactive | inactive | inactive | inactive | inactive | inactive | inactive | inactive | inactive | inactive | inactive | – | inactive | inactive |
| OC[C@H]1O[C@@H]2O[C@H]3[C@H](O)[C@@H](O)[C@@H](O[C@H]4[C@H](O)[C@@H](O)[C@@H](O[C@H]5[C@H](O)[C@@H](O)[C@@H](O[C@H]6[C@H](O)[C@@H](O)[C@@H](O[C@H]7[C@H](O)[C@@H](O)[C@@H](O[C@H]8[C@H](O)[C@@H](O)[C@@H](O[C@H]9[C@H](O)[C@@H](O)[C@@H](O[C@H]1[C@H](O)[C@H]2O)O[C@@H]9CO)O[C@@H]8CO)O[C@@H]7CO)O[C@@H]6CO)O[C@@H]5CO)O[C@@H]4CO)O[C@@H]3CO | inactive | inactive | inactive | – | inactive | inactive | inactive | inactive | inactive | – | inactive | inactive | – | inactive | inactive | inactive | inactive | – | – | – |
| C=CCn1c(=O)n([C@@H]2O[C@H](CO)[C@@H](O)[C@H]2O)c2nc(N)[nH]c(=O)c21 | – | inactive | inactive | inactive | inactive | inactive | inactive | inactive | – | inactive | inactive | inactive | inactive | inactive | inactive | inactive | inactive | inactive | inactive | inactive |
| CCCCc1ccc2cccc(S(=O)(=O)O)c2c1 | – | inactive | inactive | inactive | inactive | inactive | inactive | inactive | inactive | – | inactive | inactive | inactive | inactive | inactive | inactive | inactive | – | inactive | inactive |
| Cc1ccc(N)cc1[N+](=O)[O-] | inactive | inactive | inactive | – | inactive | inactive | inactive | inactive | – | – | inactive | inactive | – | inactive | – | inactive | inactive | – | – | inactive |
